This passage reports binding signal results from PMC7862700, “An all-to-all approach to the identification of sequence-specific readers for epigenetic DNA modifications on cytosine”.

What all share (experiment): DAPPL (digital affinity profiling via proximity ligation, sequencing); 10 mM Tris-HCl pH 7.5, 50 mM NaCl, 1 mM DTT, 4% glycerol, room temperature, 30 min; GST-TFs on glutathione beads, 16-mer random dsDNA library, 0.1% formaldehyde crosslink after washing; high values mean tight binding
One assay deals with T1, FEV (Homo sapiens, UniProt Q99581 1-238).
T1 sequence: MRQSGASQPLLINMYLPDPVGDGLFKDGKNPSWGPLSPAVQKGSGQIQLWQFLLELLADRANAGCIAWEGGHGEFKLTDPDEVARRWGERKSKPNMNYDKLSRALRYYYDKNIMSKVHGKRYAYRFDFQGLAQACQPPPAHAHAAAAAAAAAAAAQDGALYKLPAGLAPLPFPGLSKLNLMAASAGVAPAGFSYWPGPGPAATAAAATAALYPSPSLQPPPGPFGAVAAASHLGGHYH
The conditions noted are these: protein: recombinant; tags: N-terminal GST; dsDNA, one strand shown. Summed up:
(§1)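 A tag-only sample was pooled with DNA-barcoded human transcription factors that had been expressed in yeast as GST fusions and captured on glutathione beads. The pools were incubated for 30 min at room temperature with 200 nmole of a random double-stranded 16-mer DNA library in Tris/NaCl/DTT/glycerol buffer, then washed, crosslinked with 0.1% formaldehyde, proximity-ligated (BsaI/T4 ligase, 1 h, 37 °C), PCR-amplified and sequenced on an Illumina NextSeq500. Binding signal is each hexamer's read frequency for a factor divided by its frequency for the tag-only sample.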

For another assay, the target named is ETV5 (Homo sapiens, UniProt P41161 1-510). The conditions noted are these: protein: recombinant; tags: N-terminal GST; dsDNA, one strand shown. Summed up: as §1
In another assay the target is HSF1 (Homo sapiens, UniProt Q00613 1-529). The conditions noted are these: protein: recombinant; tags: N-terminal GST; chain copies: 3; dsDNA, one strand shown. In short, it runs like this:
as §1

The next assay concerns the target T2, SPIC (Homo sapiens, UniProt Q8N5J4 1-248).
T2 sequence: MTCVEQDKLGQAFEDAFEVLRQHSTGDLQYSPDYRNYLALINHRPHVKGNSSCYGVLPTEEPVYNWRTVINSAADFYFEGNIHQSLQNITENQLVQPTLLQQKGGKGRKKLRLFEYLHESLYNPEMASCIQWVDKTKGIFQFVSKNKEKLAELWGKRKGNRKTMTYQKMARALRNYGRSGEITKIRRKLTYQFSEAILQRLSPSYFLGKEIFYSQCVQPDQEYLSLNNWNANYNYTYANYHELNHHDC
The conditions noted are these: protein: recombinant; tags: N-terminal GST; dsDNA, one strand shown. In short, it runs like this: as §1

The next assay has as its target ELF4 (Homo sapiens, UniProt Q99607 1-663). The conditions noted are these: protein: recombinant; tags: N-terminal GST; dsDNA, one strand shown. In short, it runs like this: as §1
A further assay addresses T3, ELK4 (Homo sapiens, UniProt P28324-2 1-405).
T3 sequence: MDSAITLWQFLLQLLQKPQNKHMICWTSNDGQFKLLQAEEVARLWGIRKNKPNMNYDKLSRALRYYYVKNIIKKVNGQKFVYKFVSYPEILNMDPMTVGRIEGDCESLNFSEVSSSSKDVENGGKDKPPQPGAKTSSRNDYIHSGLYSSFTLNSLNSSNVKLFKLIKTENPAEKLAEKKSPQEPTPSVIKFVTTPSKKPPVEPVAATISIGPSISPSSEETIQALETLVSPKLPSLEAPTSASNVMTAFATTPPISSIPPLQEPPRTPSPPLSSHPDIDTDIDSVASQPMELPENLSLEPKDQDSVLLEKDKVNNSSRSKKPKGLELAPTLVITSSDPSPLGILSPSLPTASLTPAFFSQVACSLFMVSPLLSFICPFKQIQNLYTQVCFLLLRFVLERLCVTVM
The conditions noted are these: protein: recombinant; tags: N-terminal GST; dsDNA, one strand shown. In short, it runs like this:
as §1

The target in a further assay is T4, ETV2 (Homo sapiens, UniProt O00321 1-342).
T4 sequence: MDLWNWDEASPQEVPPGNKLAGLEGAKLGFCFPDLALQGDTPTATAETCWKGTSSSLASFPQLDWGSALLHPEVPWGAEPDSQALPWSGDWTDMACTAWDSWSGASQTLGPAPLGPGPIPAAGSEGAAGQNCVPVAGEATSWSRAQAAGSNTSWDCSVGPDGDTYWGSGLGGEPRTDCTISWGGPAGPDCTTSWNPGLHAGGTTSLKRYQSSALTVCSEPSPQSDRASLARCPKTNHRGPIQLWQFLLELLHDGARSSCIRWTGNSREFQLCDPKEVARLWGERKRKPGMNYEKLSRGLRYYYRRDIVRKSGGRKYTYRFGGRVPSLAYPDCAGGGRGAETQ
The conditions noted are these: protein: recombinant; tags: N-terminal GST; dsDNA, one strand shown. Summed up: as §1

In the next assay the target is T5, ELF3 (Homo sapiens, UniProt P78545 1-371).
T5 sequence: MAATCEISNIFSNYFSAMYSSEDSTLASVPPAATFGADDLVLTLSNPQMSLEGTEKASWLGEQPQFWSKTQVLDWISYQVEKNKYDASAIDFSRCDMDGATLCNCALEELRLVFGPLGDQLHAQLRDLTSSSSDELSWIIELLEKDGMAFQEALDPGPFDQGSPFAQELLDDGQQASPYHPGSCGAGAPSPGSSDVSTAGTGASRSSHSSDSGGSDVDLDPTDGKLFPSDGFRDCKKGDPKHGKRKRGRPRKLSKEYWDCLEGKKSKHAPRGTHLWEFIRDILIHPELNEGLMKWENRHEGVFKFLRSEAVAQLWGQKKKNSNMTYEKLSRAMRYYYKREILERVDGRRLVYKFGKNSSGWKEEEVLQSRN
The conditions noted are these: protein: recombinant; tags: N-terminal GST; dsDNA, one strand shown. In short, it runs like this:
as §1

For the next assay, the target named is CRX (Homo sapiens, UniProt O43186 1-299). The conditions noted are these: protein: recombinant; tags: N-terminal GST; dsDNA, one strand shown. Summed up: as §1
Another assay concerns the target ETV1 (Homo sapiens, UniProt P50549 1-477). The conditions noted are these: protein: recombinant; tags: N-terminal GST; dsDNA, one strand shown. In short, it runs like this: as §1
The next assay addresses T6, ERF (Homo sapiens, UniProt P50548 1-548).
T6 sequence: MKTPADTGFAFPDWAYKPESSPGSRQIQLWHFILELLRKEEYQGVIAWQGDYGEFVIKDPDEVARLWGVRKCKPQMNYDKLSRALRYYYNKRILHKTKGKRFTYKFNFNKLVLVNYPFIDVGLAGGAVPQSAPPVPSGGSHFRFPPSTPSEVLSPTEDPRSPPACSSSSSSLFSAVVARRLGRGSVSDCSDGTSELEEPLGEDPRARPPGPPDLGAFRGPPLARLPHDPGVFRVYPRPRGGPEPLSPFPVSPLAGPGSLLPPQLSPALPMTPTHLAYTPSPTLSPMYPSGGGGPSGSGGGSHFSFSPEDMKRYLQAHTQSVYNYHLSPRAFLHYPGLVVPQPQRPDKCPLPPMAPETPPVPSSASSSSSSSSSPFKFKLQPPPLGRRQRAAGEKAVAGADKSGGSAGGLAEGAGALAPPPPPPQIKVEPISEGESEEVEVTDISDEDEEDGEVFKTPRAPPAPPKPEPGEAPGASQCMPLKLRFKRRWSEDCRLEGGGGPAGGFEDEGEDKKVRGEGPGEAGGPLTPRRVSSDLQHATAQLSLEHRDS
The conditions noted are these: protein: recombinant; tags: N-terminal GST; dsDNA, one strand shown. In short, it runs like this:
as §1

The next assay deals with T7, ETV3L (Homo sapiens, UniProt Q6ZN32 1-361).
T7 sequence: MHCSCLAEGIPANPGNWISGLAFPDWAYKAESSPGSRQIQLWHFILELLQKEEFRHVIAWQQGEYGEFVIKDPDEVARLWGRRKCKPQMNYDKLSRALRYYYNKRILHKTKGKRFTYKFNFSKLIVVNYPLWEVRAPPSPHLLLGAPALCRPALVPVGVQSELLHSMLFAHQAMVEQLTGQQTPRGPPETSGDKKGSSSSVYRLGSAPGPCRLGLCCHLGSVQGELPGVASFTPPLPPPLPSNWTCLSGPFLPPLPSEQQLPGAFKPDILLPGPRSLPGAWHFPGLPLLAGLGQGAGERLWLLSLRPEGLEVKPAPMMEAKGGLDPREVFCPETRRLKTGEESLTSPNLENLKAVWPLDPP
The conditions noted are these: protein: recombinant; tags: N-terminal GST; dsDNA, one strand shown. In short, it runs like this:
as §1

In another assay the target is T8, ETS2 (Homo sapiens, UniProt P15036 1-469).
T8 sequence: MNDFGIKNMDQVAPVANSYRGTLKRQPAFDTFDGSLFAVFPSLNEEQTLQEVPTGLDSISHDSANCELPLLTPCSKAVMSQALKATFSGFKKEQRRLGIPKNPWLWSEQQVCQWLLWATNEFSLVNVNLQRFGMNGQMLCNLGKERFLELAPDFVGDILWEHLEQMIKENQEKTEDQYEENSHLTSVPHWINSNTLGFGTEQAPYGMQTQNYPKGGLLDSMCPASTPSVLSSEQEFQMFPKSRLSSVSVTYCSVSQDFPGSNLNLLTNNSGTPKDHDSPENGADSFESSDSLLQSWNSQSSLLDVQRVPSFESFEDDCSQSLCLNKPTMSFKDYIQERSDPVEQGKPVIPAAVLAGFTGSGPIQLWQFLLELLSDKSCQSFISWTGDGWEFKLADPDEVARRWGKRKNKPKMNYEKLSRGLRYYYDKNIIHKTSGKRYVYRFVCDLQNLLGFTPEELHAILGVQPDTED
The conditions noted are these: protein: recombinant; tags: N-terminal GST; dsDNA, one strand shown. In short, it runs like this: as §1

The target of another assay is T9, SPDEF (Homo sapiens, UniProt O95238 1-335).
T9 sequence: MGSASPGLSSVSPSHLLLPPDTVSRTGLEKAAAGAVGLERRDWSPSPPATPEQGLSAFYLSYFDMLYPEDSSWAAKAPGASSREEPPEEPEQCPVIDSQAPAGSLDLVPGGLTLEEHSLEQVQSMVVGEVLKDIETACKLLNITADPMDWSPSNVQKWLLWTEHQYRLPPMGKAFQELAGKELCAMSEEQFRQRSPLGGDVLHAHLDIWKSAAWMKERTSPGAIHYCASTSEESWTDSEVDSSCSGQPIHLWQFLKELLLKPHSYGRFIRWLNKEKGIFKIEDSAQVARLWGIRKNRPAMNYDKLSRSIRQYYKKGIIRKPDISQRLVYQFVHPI
The conditions noted are these: protein: recombinant; tags: N-terminal GST; dsDNA, one strand shown. Summed up:
as §1

A further assay has as its target T10, ETV7 (Homo sapiens, UniProt Q9Y603 1-341).
T10 sequence: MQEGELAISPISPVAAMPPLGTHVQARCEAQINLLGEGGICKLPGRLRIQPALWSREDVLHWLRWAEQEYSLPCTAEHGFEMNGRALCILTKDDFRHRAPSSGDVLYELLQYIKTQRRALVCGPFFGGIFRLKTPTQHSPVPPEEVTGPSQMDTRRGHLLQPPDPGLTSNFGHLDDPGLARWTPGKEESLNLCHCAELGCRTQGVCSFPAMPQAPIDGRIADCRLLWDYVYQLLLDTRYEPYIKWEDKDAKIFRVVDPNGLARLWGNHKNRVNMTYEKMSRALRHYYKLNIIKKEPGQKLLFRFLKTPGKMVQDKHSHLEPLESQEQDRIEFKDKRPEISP
The conditions noted are these: protein: recombinant; tags: N-terminal GST; dsDNA, one strand shown. Summed up: as §1

A further assay has as its target T11, ELF5 (Homo sapiens, UniProt Q9UKW6-2 1-255).
T11 sequence: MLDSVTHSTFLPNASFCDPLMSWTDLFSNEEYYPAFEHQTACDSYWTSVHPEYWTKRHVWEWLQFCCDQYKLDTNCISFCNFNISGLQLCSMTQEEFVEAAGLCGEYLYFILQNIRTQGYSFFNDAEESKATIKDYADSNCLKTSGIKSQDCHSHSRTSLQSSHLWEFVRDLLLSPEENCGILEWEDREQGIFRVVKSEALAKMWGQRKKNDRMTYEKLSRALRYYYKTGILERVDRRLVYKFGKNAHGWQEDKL
The conditions noted are these: protein: recombinant; tags: N-terminal GST; dsDNA, one strand shown. Summed up:
as §1

Another assay addresses T12, ETV3 (Homo sapiens, UniProt P41162-2 1-143).
T12 sequence: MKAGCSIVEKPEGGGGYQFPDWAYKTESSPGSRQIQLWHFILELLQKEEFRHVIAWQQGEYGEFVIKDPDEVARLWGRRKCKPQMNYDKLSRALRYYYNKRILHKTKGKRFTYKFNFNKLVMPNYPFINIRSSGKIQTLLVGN
The conditions noted are these: protein: recombinant; tags: N-terminal GST; dsDNA, one strand shown. Summed up:
as §1

A further assay concerns the target ETV6 (Homo sapiens, UniProt P41212 1-452). The conditions noted are these: protein: recombinant; tags: N-terminal GST; dsDNA, one strand shown. Summed up:
as §1

Sequence of ETV6 (P41212 whole entry): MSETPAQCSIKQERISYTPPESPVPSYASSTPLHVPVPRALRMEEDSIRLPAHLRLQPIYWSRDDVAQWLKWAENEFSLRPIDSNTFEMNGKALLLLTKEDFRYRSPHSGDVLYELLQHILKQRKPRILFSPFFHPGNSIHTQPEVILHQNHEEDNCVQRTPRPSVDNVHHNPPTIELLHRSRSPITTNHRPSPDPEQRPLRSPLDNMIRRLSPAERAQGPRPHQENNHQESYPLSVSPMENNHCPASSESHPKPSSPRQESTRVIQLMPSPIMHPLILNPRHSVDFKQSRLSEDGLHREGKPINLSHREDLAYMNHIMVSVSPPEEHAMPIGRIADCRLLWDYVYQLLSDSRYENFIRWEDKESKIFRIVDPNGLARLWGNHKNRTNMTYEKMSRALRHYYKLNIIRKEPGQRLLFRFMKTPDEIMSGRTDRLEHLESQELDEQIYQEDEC
Sequence of CRX (O43186 whole entry): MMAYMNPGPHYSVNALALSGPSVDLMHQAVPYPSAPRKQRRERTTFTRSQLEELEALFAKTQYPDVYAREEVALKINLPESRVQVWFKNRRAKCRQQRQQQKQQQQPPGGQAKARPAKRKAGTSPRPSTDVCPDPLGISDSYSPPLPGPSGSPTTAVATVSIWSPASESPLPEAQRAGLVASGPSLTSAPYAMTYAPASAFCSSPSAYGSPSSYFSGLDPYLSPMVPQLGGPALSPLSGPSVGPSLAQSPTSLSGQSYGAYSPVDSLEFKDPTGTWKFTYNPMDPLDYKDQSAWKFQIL
Sequence of ETV5 (P41161 whole entry): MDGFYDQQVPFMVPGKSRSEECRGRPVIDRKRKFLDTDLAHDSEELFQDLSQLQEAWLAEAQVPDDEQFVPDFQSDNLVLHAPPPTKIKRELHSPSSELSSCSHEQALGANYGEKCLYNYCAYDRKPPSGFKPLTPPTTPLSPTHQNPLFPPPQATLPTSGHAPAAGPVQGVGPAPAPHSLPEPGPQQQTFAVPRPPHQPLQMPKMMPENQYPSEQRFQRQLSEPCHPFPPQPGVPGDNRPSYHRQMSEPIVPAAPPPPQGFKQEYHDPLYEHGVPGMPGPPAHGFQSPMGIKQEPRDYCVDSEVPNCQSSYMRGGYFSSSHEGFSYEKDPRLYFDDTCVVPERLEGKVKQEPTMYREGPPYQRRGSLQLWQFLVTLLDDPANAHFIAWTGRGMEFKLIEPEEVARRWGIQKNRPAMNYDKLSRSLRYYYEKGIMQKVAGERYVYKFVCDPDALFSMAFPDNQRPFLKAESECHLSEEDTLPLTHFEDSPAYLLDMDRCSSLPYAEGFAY
Sequence of ELF4 (Q99607 whole entry): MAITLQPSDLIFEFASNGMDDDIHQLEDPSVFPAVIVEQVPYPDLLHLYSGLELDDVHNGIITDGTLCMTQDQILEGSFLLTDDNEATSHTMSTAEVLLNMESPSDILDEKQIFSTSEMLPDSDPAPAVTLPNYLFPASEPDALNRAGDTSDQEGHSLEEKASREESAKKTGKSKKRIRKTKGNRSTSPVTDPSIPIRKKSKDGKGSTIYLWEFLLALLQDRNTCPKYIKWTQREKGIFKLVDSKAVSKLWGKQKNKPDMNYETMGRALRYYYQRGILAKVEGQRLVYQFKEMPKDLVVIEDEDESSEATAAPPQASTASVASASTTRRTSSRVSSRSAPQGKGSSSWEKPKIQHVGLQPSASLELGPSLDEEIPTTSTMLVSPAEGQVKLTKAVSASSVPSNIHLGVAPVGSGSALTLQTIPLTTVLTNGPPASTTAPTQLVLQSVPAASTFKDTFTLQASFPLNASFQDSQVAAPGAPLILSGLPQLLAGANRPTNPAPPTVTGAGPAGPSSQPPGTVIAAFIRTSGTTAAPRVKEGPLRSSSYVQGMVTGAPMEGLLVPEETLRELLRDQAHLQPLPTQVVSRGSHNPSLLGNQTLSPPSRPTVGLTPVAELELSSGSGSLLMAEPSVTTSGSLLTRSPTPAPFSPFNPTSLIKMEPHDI
Sequence of ETV1 (P50549 whole entry): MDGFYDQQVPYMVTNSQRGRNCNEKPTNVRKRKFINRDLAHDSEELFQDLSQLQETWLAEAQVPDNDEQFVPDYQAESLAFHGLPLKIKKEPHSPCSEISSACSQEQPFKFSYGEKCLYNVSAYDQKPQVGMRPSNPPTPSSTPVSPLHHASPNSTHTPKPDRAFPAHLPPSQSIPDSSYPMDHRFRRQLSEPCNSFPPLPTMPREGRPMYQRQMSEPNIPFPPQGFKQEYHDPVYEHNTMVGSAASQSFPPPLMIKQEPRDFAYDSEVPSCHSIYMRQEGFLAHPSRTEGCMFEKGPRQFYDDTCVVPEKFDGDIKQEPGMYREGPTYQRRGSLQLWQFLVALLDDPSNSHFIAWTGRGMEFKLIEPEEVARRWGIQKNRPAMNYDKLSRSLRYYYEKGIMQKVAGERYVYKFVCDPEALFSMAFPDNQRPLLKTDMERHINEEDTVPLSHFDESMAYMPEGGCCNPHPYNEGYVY
Sequence of HSF1 (Q00613 whole entry): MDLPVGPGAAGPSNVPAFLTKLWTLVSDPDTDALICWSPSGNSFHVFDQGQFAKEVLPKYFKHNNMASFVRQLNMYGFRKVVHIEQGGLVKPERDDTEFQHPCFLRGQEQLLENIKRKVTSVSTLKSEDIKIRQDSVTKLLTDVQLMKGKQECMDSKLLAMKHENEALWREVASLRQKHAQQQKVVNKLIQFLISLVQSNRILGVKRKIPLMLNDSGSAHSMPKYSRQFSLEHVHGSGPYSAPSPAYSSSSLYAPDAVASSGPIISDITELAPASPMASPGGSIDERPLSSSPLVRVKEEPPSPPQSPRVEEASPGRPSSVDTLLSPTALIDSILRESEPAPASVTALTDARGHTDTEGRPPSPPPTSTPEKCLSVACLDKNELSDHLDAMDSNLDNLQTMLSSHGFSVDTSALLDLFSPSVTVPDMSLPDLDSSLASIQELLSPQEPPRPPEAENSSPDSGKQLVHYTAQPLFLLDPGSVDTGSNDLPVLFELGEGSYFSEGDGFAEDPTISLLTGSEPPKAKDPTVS

For CTTATT, the binding signal in the assay with FEV was 1.46 fold enrichment (6-mer frequency, TF over GST control); with ETV5, 1.42 fold enrichment (6-mer frequency, TF over GST control); in the assay with HSF1, 1.87 fold enrichment (6-mer frequency, TF over GST control); in the assay with SPIC it was 1.62 fold enrichment (6-mer frequency, TF over GST control); with ELF4 it was 1.43 fold enrichment (6-mer frequency, TF over GST control); in the assay with ELK4 it was 1.49 fold enrichment (6-mer frequency, TF over GST control). The binding signal in the assay with ETV2 was 1.5 fold enrichment (6-mer frequency, TF over GST control); with ELF3 it was 1.51 fold enrichment (6-mer frequency, TF over GST control); with CRX it was 2.55 fold enrichment (6-mer frequency, TF over GST control); in the assay with ETV1 it was 1.52 fold enrichment (6-mer frequency, TF over GST control); in the assay with ERF, 1.44 fold enrichment (6-mer frequency, TF over GST control); in the assay with ETV3L it was 1.5 fold enrichment (6-mer frequency, TF over GST control). The binding signal was 1.51 fold enrichment (6-mer frequency, TF over GST control) with ETS2; 1.54 fold enrichment (6-mer frequency, TF over GST control) with SPDEF; 1.43 fold enrichment (6-mer frequency, TF over GST control) with ETV7; 1.42 fold enrichment (6-mer frequency, TF over GST control) with ELF5; 1.31 fold enrichment (6-mer frequency, TF over GST control) with ETV3; 1.48 fold enrichment (6-mer frequency, TF over GST control) with ETV6.
